Hits are enriched below; roughly 2.9% of the tested compounds scored in any of these assays.
EP2 modulator = EP2 receptor modulators, cAMP readout, primary screen, cell-based, HTRF cAMP, PGE2 stimulation. Prostaglandin E2 receptor EP2 subtype (Homo sapiens), P43116. AID 940, 2007. 260,000 tested, 0.83% active. induction, % at 25 µM. EP2-expressing cells, cAMP HTRF FRET, PGE2 co-stimulation;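 active = compounds whose cAMP rise, as percent of the full-agonist control response, exceeds 60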;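 also: rat C6 glioma line stably carrying human EP2 under a CMV promoter; the protocol text gives 20 µM as final concentration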
PG9 Ab binder = binders of HIV-1 gp120 antibody PG9, primary screen, biochemical, TR-FRET; HIV-1 gp120 / PG9 antibody interaction; TR-FRET gp120-PG9 antibody binding; inhibition, % at 6.7 µM; 360,000 tested, 0.43% active; AID 624416, 2012; in the data active = inhibition above about 8.5%
NR1D1 modulator = modulators of Rev-erb alpha DNA binding, primary screen, biochemical, FITC-DNA, fluorescence polarization, uHTS. Nuclear receptor subfamily 1 group D member 1 (Homo sapiens), P20393. Rev-erbα–FITC-DNA binding, 90 min. activity, % at 10 µM. 370,000 tested, 0.79% active. AID 1259318, 2017;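 active = activity above about 14%, limit read from the data; passing the limit was not always enough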
Target sequence (P20393 whole entry, looked up): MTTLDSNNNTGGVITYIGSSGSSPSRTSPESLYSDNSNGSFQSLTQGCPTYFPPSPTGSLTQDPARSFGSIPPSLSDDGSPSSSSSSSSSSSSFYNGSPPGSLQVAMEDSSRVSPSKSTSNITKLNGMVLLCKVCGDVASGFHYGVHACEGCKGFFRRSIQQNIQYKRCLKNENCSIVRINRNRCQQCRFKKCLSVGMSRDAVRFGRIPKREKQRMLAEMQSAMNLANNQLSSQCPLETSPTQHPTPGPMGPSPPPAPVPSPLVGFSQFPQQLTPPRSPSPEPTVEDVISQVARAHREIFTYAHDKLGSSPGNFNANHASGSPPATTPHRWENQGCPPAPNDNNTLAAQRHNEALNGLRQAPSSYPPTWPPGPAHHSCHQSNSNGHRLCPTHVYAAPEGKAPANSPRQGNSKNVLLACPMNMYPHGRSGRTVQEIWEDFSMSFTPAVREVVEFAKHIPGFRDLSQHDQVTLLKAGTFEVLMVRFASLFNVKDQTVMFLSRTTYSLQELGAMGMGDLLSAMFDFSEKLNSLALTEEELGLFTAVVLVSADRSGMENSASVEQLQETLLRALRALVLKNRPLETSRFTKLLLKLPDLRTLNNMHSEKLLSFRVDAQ
RAM inhibit = inhibitors of the yeast RAM network, primary screen, dse1pr::URA3 reporter, 5-FOA selection; S. cerevisiae dse1pr::URA3 reporter, 5-FOA growth OD615, 2 d; analog-sensitive cbk1-as2 kinase mutant strain; inhibition, % at 50 µM; 190,000 tested, 1.8% active; AID 868, 2007;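 active = inhibition above a set limit, 3 SD over mean compound inhibition, cut at about 8.4% in these data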;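 also: inhibition rescues growth on 5-FOA so higher OD means more RAM inhibition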
SKN-1 block = suppressors of acrylamide-induced Pgst-4::GFP reporter in worms, primary screen, SKN-1 inhibitor project, whole organism, uHTS, GFP/RFP fluorescence ratio, strain VP596 | C. elegans VP596 Pgst-4::GFP/RFP ratio, 24 h | inhibition, % at 21.8 µM | 360,000 tested, 0.49% active | AID 624304, 2012;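 active = interference check ratio from 0.5 to 1.5 plus GFP to RFP signal ratio inhibition reaching or exceeding a fixed threshold, cut at about 30% in these data, passing the limit was not always enough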
EP2 antag = human EP2 receptor antagonists, primary screen, TR-FRET cAMP, C6 glioma cells; inhibition, % at 25 µM; Prostaglandin E2 receptor EP2 subtype (Homo sapiens), P43116; 260,000 tested, 0.52% active; AID 1422, 2008; C6 glioma cells expressing human EP2; cells stimulated with saturating PGE2;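 active = percent inhibition above 40 after rounding to a whole number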;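 also: rat C6 glioma host cells with rolipram phosphodiesterase inhibitor present; the protocol text gives 20 µM as final concentration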
Each line names hits and unclear results; the compound was inactive in the other large screens.

Cc1ccc(-n2c(SCc3ccc(C#N)cc3)nnc2-c2ccccn2)cc1	none
Cc1cc(-c2cnc(C)nc2C2CCCN(CC(=O)N3CCOCC3)C2)on1 (configuration not stated)	none (no result: PG9 Ab binder, NR1D1 modulator, RAM inhibit, SKN-1 block, EP2 antag)
O=C(Nc1cc(Cl)ccc1N1CCOCC1)c1cc2ccccc2o1	EP2 modulator 81 (no result: RAM inhibit)
CC(C)CNS(=O)(=O)c1ccc(CCC(=O)O)cc1	none
COc1ccc(NC(=O)COC(=O)C2CCC(C(C)(C)C)CC2)c([N+](=O)[O-])c1 (configuration not stated)	RAM inhibit 11
CCC(=O)N1c2ccc(-c3csc(NC(=O)c4ccccc4Cl)n3)cc2CC1C (configuration not stated)	EP2 antag 94 (no result: PG9 Ab binder, NR1D1 modulator, RAM inhibit, SKN-1 block)
CCC(=O)Nc1ccc(NC(=O)Cn2nnc3ccccc32)cc1	none (no result: PG9 Ab binder, NR1D1 modulator, RAM inhibit, SKN-1 block)
CC(=O)Nc1ccccc1Sc1ccccc1	none
COc1ccc(OCc2nc(C#N)c(N3CCN(c4ccc(OC)cc4)CC3)o2)cc1	RAM inhibit 8.4
COCCNc1nnc(C2CCOC2)s1 (configuration not stated)	none (no result: PG9 Ab binder, NR1D1 modulator, RAM inhibit, SKN-1 block)
O=C(CNS(=O)(=O)c1ccc2ccccc2c1)OCc1nnc(-c2ccccc2)o1	EP2 antag 41 (no result: NR1D1 modulator)
CCn1cc(C(=O)O)c(=O)c2cc(F)c(N3CCN(C(=O)c4ccncc4)CC3)cc21	none (no result: PG9 Ab binder, NR1D1 modulator, RAM inhibit, SKN-1 block)
Cc1cc(/C=C(\C#N)C(=O)Nc2ccc(F)cc2)c(C)n1-c1ccc(N2CCOCC2)c([N+](=O)[O-])c1	SKN-1 block 38.5
CC(NC(=O)c1ccccc1)c1cccs1 (configuration not stated)	none (no result: PG9 Ab binder, NR1D1 modulator, RAM inhibit, SKN-1 block)
CCSc1ccccc1C(=O)Nc1nnc(CC)s1	none (no result: PG9 Ab binder, NR1D1 modulator, RAM inhibit, SKN-1 block)
O=C(Nc1ccc(Nc2ccc3c(c2)C(=O)c2ccccc2C3=O)c2c1C(=O)c1ccccc1C2=O)c1ccccc1	EP2 antag 44 (no result: PG9 Ab binder, NR1D1 modulator, RAM inhibit, SKN-1 block)
COc1cc2cc(C(c3nnnn3C3CCCCC3)N3CCC(O)CC3)c(=O)[nH]c2cc1OC (configuration not stated)	none (no result: PG9 Ab binder, NR1D1 modulator, RAM inhibit, SKN-1 block)
CC(C)OC(=O)c1c(-c2ccc(C(C)C)cc2)csc1NC(=O)C1CCCO1 (configuration not stated)	EP2 modulator 63.0
Cc1cc(-c2cnc(C)nc2C2CCCN(CC(=O)Nc3nccs3)C2)on1 (configuration not stated)	none (no result: PG9 Ab binder, NR1D1 modulator, RAM inhibit, SKN-1 block, EP2 antag)
Cc1ccc2[nH]c(=O)c(CN(CC3CCCO3)C(=S)NC3CCCCC3)cc2c1 (configuration not stated)	none (no result: PG9 Ab binder, NR1D1 modulator, RAM inhibit, SKN-1 block)
CC(C)OC(=O)C(C)Nc1n[nH]c(=S)[nH]c1=O (configuration not stated)	EP2 antag 105.5
c1csc(CNCC2CCCO2)c1 (configuration not stated)	none (no result: PG9 Ab binder, NR1D1 modulator, RAM inhibit, SKN-1 block)
COc1ccc(C2(c3ccc(OC)cc3)NC(=O)N(CC(=O)NC3CCCC3)C2=O)cc1	none (no result: EP2 modulator, RAM inhibit, EP2 antag)
N#Cc1nc(COc2ccc(F)cc2)oc1N1CCC(Cc2ccccc2)CC1	RAM inhibit 9.9 (no result: EP2 antag)
O=C(CSc1nc(-c2ccco2)cc(C(F)(F)F)n1)NCc1ccncc1	none (no result: PG9 Ab binder, NR1D1 modulator, RAM inhibit, SKN-1 block)
CCn1c(CNC(=O)c2ccccc2F)cc2ccccc21	none (no result: EP2 modulator, RAM inhibit, EP2 antag)
CC(=O)c1cccc(NC(=O)CCc2nnc3ccc(N4CCN(C)CC4)nn23)c1	none (no result: EP2 modulator, RAM inhibit, EP2 antag)
COc1ccc(C(=O)NN/C(=N/S(=O)(=O)c2ccc(C)cc2)c2ccccc2)cc1	SKN-1 block 37.5 (no result: RAM inhibit)
CC1CCCC(C)N1C(=C(Cl)Cl)C(=C1SCCS1)[N+](=O)[O-] (configuration not stated)	RAM inhibit 8.8
CC(=O)c1cc(C(=O)NC(c2ccccc2)c2cccnc2)cs1 (configuration not stated)	none (no result: PG9 Ab binder, NR1D1 modulator, RAM inhibit, SKN-1 block)
COc1cc(/C=C2\C(=O)NC(=S)N(c3ccc(Br)cc3C)C2=O)ccc1O	EP2 antag 74 (no result: PG9 Ab binder, NR1D1 modulator, RAM inhibit, SKN-1 block)
Cc1ccc(S(=O)(=O)NCCCC(=O)O)cc1	none
CCOc1ccccc1NC(=O)C(OC(=O)c1ccc(O)cc1)c1ccccc1 (configuration not stated)	none
CCOC(=O)c1cc2c(=O)n3ccccc3nc2n(C(C)C)c1=NC(=O)c1c(-c2c(F)cccc2Cl)noc1C	RAM inhibit 10
Fc1ccc(-c2nnc(Cc3nnc(-c4ccc(F)cc4)o3)o2)cc1	none
O=C(/C=C/c1ccc(Cl)cc1Cl)NC(=S)Nc1ccccn1	SKN-1 block 38
CN(C)CCNC(=O)CNC(=S)N(Cc1ccccc1)Cc1ccccc1F	none
O=C(CSCC(=O)Nc1ccc2ccccc2c1)NCc1ccccc1	none (no result: NR1D1 modulator)
Cc1ccc2nc(SCC(=O)Nc3ccc(Br)cc3)c(C#N)cc2c1	none (no result: PG9 Ab binder, NR1D1 modulator, RAM inhibit, SKN-1 block)
COC(=O)c1cc2occc2n1Cc1nc(-c2cccc(Cl)c2)oc1C	RAM inhibit 11
O=c1c(/C=N/Nc2ccccc2)c(Sc2nnnn2-c2ccccc2)nc2ccccn12	SKN-1 block 36 (no result: EP2 antag)
C[N+](C)(C)CCN[N@+]1(C)CCCc2ccccc21	EP2 antag 40 (no result: PG9 Ab binder, NR1D1 modulator, RAM inhibit, SKN-1 block)
COc1ccc(C(=O)c2ccccc2)cc1	none
COc1ccc2cc(CN(Cc3cccs3)S(=O)(=O)c3ccccc3F)c(=O)[nH]c2c1	none (no result: PG9 Ab binder, NR1D1 modulator, RAM inhibit, SKN-1 block)
COC(=O)[C@@H]1O[C@H](SCCN)[C@@H](O)[C@H](O)[C@H]1O	EP2 antag 50 (no result: PG9 Ab binder, NR1D1 modulator, RAM inhibit, SKN-1 block)
CCCSc1nc(N2CCOCC2)c2c(c1C#N)CC(C)(C)SC2	EP2 modulator 65, SKN-1 block 38
N#CC1=C(N)Oc2n[nH]c(-c3cccs3)c2C1c1cccs1 (configuration not stated)	EP2 antag 52
Brc1ccc2oc(-c3ccn[nH]3)cc2c1	SKN-1 block 39 (no result: RAM inhibit)
Cc1ccc(S(=O)(=O)Oc2ccc(/C=N/N=C3/NC(=O)C(CC(=O)O)S3)cc2)cc1 (configuration not stated)	none (no result: EP2 modulator, RAM inhibit, EP2 antag)

Screening data deposited in PubChem BioAssay by several laboratories.
